# Hits are enriched below; roughly 19% of the tested compounds scored in any of these assays.
# TDP1 cell CPT – growth inhibition of DT40 Tdp1-/-;hTDP1 cells with camptothecin (screen for TDP1 inhibitors); chicken DT40 Tdp1-/-;hTDP1 cells + 20 nM CPT, ATP luminescence, 48 h; Potency, µM (top dose mostly 46.2 µM), inactives show at the highest dose activity change, negative = growth inhibition, hits mostly inhibitors; 12% of 420,000 active; AID 686979; also: potency is read from the fitted curve at half-maximal effect; nearly all actives have a fitted effect of over 55% in size
#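 Chicken DT40 Tdp1-/- cells complemented with human TDP1, 400 cells/well, exposed to compounds plus 20 nM camptothecin for at least 48 h at 37 C; viability read as ATP content by CellTiter-Glo luminescence.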
# IL1B secr inh – blocks inflammasome-driven IL-1 beta release; AID 743279; activity change, % at 57.5 µM; 4.7% of 360,000 active; THP-1 LPS/ATP IL-1B secretion, AlphaLISA, 16 h; hits give low values; in the data active = activity change below about -50%; inconclusive = mostly about -30% to -49%
#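 Secreted IL-1B measured by AlphaLISA bead assay after 16 h compound exposure of THP-1 cells; compounds (final up to 57.5 uM) added 1 h before LPS (250 ng/mL) and ATP (1.25 mM) stimulation; lower signal means less secretion.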
# HT1080-NT tox – kills 2HG-producing HT-1080-NT fibrosarcoma cells; 1.6% of 360,000 active; HT-1080-NT fibrosarcoma viability, CellTiter-Glo ATP luminescence, 48 h; Potency, µM (highest dose often 46.1 µM), without a hit: at the highest dose activity, negative = less viability, most hits filed as cytotoxic;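 also: NT is the 2HG producing partner of a matched IDH1 knockdown line; potency is read from the fitted curve at half-maximal effect; 0% = DMSO-treated cells and -100% = media-only wells without cells; nearly all actives have a fitted effect of over 55% in size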
#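 Viability by CellTiter-Glo luminescence after 48 h compound exposure at 37C of HT-1080-NT cells (750/well, RPMI, 5% FBS). % activity scaled between DMSO wells and medium-only wells, then curve-fitted and categorized by curve class.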
# HT1080 IDH1KD tx – kills HT-1080 cells with IDH1 knockdown. Potency, µM (doses to about 46.1 µM), inactives show top-dose activity, negative = toxicity, usual class: cytotoxic. AID 686971. 2% of 360,000 active. HT-1080 IDH1 knockdown viability, ATP luminescence, 48 h;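 also: potency is read from the fitted curve at half-maximal effect; 0% = DMSO wells and -100% = cell-free medium wells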
#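 Cytotoxicity counter-line: IDH1KD HT-1080, 48 h, CellTiter-Glo. Curves classed by r2, magnitude and activity.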
# DT40 TDP1 no CPT – qHTS for Inhibitors of human tyrosyl-DNA phosphodiesterase 1 (TDP1): qHTS in cells in absence of CPT | DT40 Tdp1-/- hTDP1 cells, no CPT, ATP luminescence, 48 h | Potency, µM (titrated, usually from 46.2 µM), for the others: at the highest dose activity change, negative = growth inhibition, actives largely listed as inhibitors | 15% of 420,000 active | AID 686978, 2013; also: potency is read from the fitted curve at half-maximal effect; nearly all actives have a fitted effect of over 55% in size
#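 Stably hTDP1-transfected Tdp1-null chicken DT40 cells were treated with library compounds minus camptothecin and grown for at least 48 hr at 37 °C, after which cellular ATP was quantified by luminescence.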
# Active calls of the source: *; ? = inconclusive; . = not tested or not shown. Unless noted, calls follow the shape of the dose curve; as a rule, active = well fitted curve in the direction sought with a large enough effect; inconclusive = small, poorly fitted or top-dose-only effect, or another doubt; inactive = no such curve, though single readings can be large; an effect the other way counts as inactive or inconclusive. Unless noted, % is scaled to controls: 0 for no effect and ±100 for the full control effect.
SMILES,TDP1 cell CPT,IL1B secr inh,HT1080-NT tox,HT1080 IDH1KD tx,DT40 TDP1 no CPT
CC1(C2CCCC2)NC(=O)NC1=O (stereo not drawn),3%,26,3%,1%,-4%
Cc1cc(C(=O)N(C)CC(=O)Nc2ccccc2C(F)(F)F)c(C)o1,16µM*,-28,2%,-24%,23µM*
COc1ccc2c(c1)N(C)/C(=C/c1cccc[n+]1C)S2,0.26µM*,0,?,13µM*,0.01µM*
CCOC(=O)c1c(N)nn(C(=O)C(C)C)c1-c1ccccc1,?,-8,-4%,-28%,13µM*
Cc1cc(C)n2nc(CCCO)nc2n1,-7%,10,0%,2%,3%
Cc1[nH][nH]c(=O)c1C(c1ccc(O)c(Br)c1)c1c(C)[nH][nH]c1=O,-27%,-73*,-12%,-12%,?
CC(=O)Nc1cccc(Oc2ccc(-c3noc(C)n3)cc2)c1,-20%,-8,-8%,-9%,-22%
COc1cccc(CN(C)C(=O)C2CSC3(C)CCC(=O)N23)c1OC (stereo not drawn),-14%,3,1%,-1%,-10%
CCCCCN(C(=O)CCC(=O)OCCOc1ccccc1Cl)c1c(N)n(CCCC)c(=O)[nH]c1=O,?,13,-13%,-2%,?
CC(=O)c1ccc(S(=O)(=O)Nc2ccc(S(=O)(=O)N3CCCCC3)cc2)cc1,-20%,0,-3%,4%,3%
CSCCC(C(=O)NC1CCCC1)n1c(C2CC2)nc2ccccc21 (stereo not drawn),-2%,-22,3%,9%,11%
CCOCCCNC(=O)C(c1ccc(C)cc1)N(Cc1ccc2c(c1)OCO2)C(=O)c1ccc(NC(C)=O)cc1 (stereo not drawn),15µM*,.,.,.,?
C1=Cc2ccccc2/C1=C\c1cc2c3c(c1)CCCN3CCC2,1.1µM*,.,.,.,5µM*
NNC(=O)c1[nH]c2ccc([N+](=O)[O-])cc2c1-c1ccccc1,21µM*,26,?,3.7µM*,23µM*
Cc1nnc(N2CCN(c3ccccc3F)CC2)c2c1nnn2Cc1ccccc1Cl,15µM*,.,.,.,?
O=C(COC(=O)/C=C/c1ccc2ccccc2n1)NNC(=O)c1ccccc1,?,?,-8%,-8%,26µM*
Cc1c(Cl)cccc1NC(=S)NCCc1ccc(C(F)(F)F)cc1,?,-102*,?,?,16µM*
COc1cccc(C(c2nnnn2C2CCCCC2)N2CCN(C/C=C/c3ccccc3)CC2)c1OC (stereo not drawn),16µM*,.,?,?,13µM*
Fc1ccc2[nH]c3c(c2c1)CN(C(=S)NCc1ccccc1)CC3,-18%,-89*,?,?,?
CCCCCC(=O)Nc1cccc(S(=O)(=O)NC2=NCCCCC2)c1,-24%,26,-14%,2%,-30%
Cc1ccn2c(=O)c(C(=O)NCCCN3CCCC3=O)c(O)nc2c1,9%,4,9%,8%,9%
Cn1c(=O)c2c(-c3ccccc3)n(-c3ccccc3F)cc2n(C)c1=O,15µM*,-12,24%,12%,13µM*
CCN(CC)CCCNc1ncnc2c1cnn2-c1ccc(C)c(C)c1,?,.,.,.,16µM*
CCCCNC(=O)c1nc(-c2cnccn2)oc1-c1ccc(Cl)cc1,?,-22,28%,?,?
COc1ccc(-c2oc3ccc(-c4cc(OC)c(OC)c(OC)c4)cc3c2C#Cc2ccccn2)cc1,18µM*,-2,4%,12%,?
SMILES,TDP1 cell CPT,IL1B secr inh,HT1080-NT tox,HT1080 IDH1KD tx,DT40 TDP1 no CPT
COC1=C(c2ccccc2)C(=O)c2ccccc2C1=O,23µM*,-169*,-13%,26µM*,16µM*
CCS(=O)(=O)c1ncc(Cl)c(C(=O)N2CCN(c3ccc(OC)cc3)CC2)n1,?,.,.,.,4.1µM*
CSc1cc2c(cc1C(F)(F)F)N(C(=O)Nc1cccnc1)CC2,-4%,.,.,.,-4%
Cc1cccc(OCc2nnc(SCC(=O)NCc3ccc4c(c3)OCO4)o2)c1,-1%,3,-11%,-1%,-25%
CCOC(=O)c1cnc2ccc(OC)cc2c1NCCN1CCOCC1,-29%,-17,0%,2%,?
O=C(/C=C\c1ccco1)Nc1nc(-c2ccc3ccccc3c2)cs1,?,-72*,-15%,-26%,?
O=Cc1c[nH]c2ccc(C(=O)c3ccccc3)cc12,?,?,-13%,-12%,?
CC(OC(=O)c1ccccc1C(=O)N(C)c1ccccc1)C(=O)Nc1ccc(C(N)=O)cc1 (stereo not drawn),1%,22,3%,5%,?
COc1ccc(S(=O)(=O)N2CCCCC2)cc1NC(=O)c1cnc(C)cn1,?,7,4%,4%,?
CCOc1ccc(NC(=O)c2cc(-c3ccc(C)c(F)c3)on2)c([N+](=O)[O-])c1,-1%,.,.,.,-12%
CCOC(=O)N1CCc2c(sc3c2c(=O)n(-c2ccc(CC)cc2)c(=O)n3CC(=O)NCC2CCCO2)C1 (stereo not drawn),4.6µM*,50,-5%,-7%,1.3µM*
Cc1ccc(S(=O)(=O)N(C)C[C@H]2Oc3cc(C#CC4CCCC4)ccc3S(=O)(=O)N([C@H](C)CO)C[C@H]2C)cc1,18µM*,-2,-18%,?,18µM*
CCN(Cc1nc(-c2ccccc2)no1)C(=O)COc1cccc(OC)c1,10%,3,-12%,-4%,-23%

# Screening data deposited in PubChem BioAssay by National Center for Advancing Translational Sciences (NCATS).
